# Assay results from PubChem BioAssay (NCATS).
# Some of the results follow. A call without a number means that no potency is given here. Results filed as inconclusive are left out. Active and inactive are the calls of the source. The call rests on the fitted dose curve.
# Biological target: Polyprotein P1234 (Chikungunya virus (strain S27-African prototype)) (UniProt Q8JUX6)
# Experiment: Selectivity profile for inhibitors of NSP2Pro chikungunya virus (CHIKV): Endogenous NS2/3 peptide Counterscreen (AID 1964103); further: nearly all actives have a fitted effect of over 55% in size
# Details: Purified CHIKV nsP2 protease, endogenous NS2/3 peptide cleavage; series mostly up to 51 µM
# From the text: PI: Natalia J. Martinez Ph.D.
# National Center for Advancing Translational Sciences (NCATS),
# National Institute of Health (NIH), Rockville, Maryland
# Chikungunya virus (CHIKV) is a mosquito-borne RNA virus that has emerged as one of the most important global arboviral threats in the last decade. Although the first CHIKV vaccine has recently been FDA approved for use in healthy adults at increased risk, to date, there are no available antiviral drugs for CHIKV infection. CHIKV nsP2 protease plays a crucial role in the processing of the viral polypeptide precursor to release enzymes required for viral replication, thus making it a promising drug target for antiviral discovery. Here, we established a high-throughput pipeline to identify small molecule inhibitors of nsP2 proteolytic activity. The pipeline is composed of a suite of 1,536-well in vitro assays to support quantitative high-throughput (qHTS) screening campaigns. Specifically, we developed a fluorescence resonance energy transfer (FRET)-based assay using a fluorogenic peptide substrate encompassing an endogenous cleavage site and purified recombinant protease domain (nsP2pro). Using this assay, we interrogated ~37,000 small molecules, including those in drug repurposing libraries as well as chemically diverse and medicinal chemistry-friendly compounds. Hits were selected for follow-up validation against full-length nsP2 and an additional peptide. FRET-based 1,536-well assays for papain, hepatitis C virus NS3-4A, and human furin proteases were implemented to characterize compound selectivity. […] Novel compounds were identified to be potential nsP2 inhibitors and molecular docking analyses were performed to explain the binding mode of selected hits. In vitro antiviral activity was evaluated for a subset of compounds using a high-throughput CHIKV infection assay. To our knowledge, the pipeline presented here is unprecedented for CHIKV antiviral discovery research.
# PROTOCOL TABLE (as described by Inglese J, Shamu CE and Guy RK. 2007)
# SEQUENCE No. (e.g., 1, 2, 3, etc.); […] (e.g., Cells, Incubation, Reagent, etc.); VALUE; DESCRIPTION.
# 1; Control / Compound; 20 nL; Echo 655 acoustic dispenser, Greiner 1536-well solid bottom black plate.
# 2; Enzyme; 4 uL; BioRAPTR FRD liquid dispenser (Beckman Coulter).
# 3; Incubation; 15 min; room temperature.
# 4; Reagent; 4 uL; 2.5 uM endogenous NS2/3 peptide substrate.
# 5; Incubation; 1 hr; room temperature.
# 6; Detection; Fluorescence; WiewLux microplate reader (PerkinElmer), 525 nm excitation, 598/25 nm emission.
# NOTES (numbers refer to sequence numbers above).
# 1. Briefly, 20 nL DMSO, positive control ZnAc (20nM final concentration), and test compounds were transferred into a 1,536-well solid bottom black plate (789176-F, Greiner One) via Echo 655 acoustic dispenser (Beckman Coulter). For primary screens, compounds were tested at 7 concentrations, 1:3 dilution points ranging from 25 uM to 34 nM. Follow-up confirmatory screens were carried out at 11 concentrations, 1:3 dilution points from 25 uM to 0.42 nM.
# 2. Four uL nsP2pro enzyme mix (150 nM final concentration) in 10 mM Tris-HCl pH 8.0 with 0.01% Tween 20 assay buffer was dispensed into the plate using a BioRAPTR FRD liquid dispenser (Beckman Coulter).
# 3. The plate was incubated at room temperature (protected from light) for 15 min
# 4. Four microliter of endogenous NS2/3 peptide substrate (peptide 3: TMR-[…]/APSYR-K-QSY7; 2.5 uM final concentration) in assay buffer was added to the plate.
# 5. After 1 hour, plates were immediately read on a ViewLux high-throughput CCD imager (Exposure = 10 sec, Gain = High, Speed = Slow, Binning = 2X). The above assay was also incorporated in the NCATS HTS facility41, which allowed for robotic liquid and compound dispensing, microplate handling, and fluorescence reading.
# Inglese J, Shamu CE and Guy RK, Reporting data from high throughput screening of small molecule libraries, Nature Chemical Biology, 2007, 3(8): 438-441. doi.org/10.1038/nchembio0807-438.
# Potency means the concentration at half of the fitted maximal effect.
# Chain of Polyprotein P1234 (Chikungunya virus (strain S27-African prototype)) (Q8JUX6 whole entry, looked up): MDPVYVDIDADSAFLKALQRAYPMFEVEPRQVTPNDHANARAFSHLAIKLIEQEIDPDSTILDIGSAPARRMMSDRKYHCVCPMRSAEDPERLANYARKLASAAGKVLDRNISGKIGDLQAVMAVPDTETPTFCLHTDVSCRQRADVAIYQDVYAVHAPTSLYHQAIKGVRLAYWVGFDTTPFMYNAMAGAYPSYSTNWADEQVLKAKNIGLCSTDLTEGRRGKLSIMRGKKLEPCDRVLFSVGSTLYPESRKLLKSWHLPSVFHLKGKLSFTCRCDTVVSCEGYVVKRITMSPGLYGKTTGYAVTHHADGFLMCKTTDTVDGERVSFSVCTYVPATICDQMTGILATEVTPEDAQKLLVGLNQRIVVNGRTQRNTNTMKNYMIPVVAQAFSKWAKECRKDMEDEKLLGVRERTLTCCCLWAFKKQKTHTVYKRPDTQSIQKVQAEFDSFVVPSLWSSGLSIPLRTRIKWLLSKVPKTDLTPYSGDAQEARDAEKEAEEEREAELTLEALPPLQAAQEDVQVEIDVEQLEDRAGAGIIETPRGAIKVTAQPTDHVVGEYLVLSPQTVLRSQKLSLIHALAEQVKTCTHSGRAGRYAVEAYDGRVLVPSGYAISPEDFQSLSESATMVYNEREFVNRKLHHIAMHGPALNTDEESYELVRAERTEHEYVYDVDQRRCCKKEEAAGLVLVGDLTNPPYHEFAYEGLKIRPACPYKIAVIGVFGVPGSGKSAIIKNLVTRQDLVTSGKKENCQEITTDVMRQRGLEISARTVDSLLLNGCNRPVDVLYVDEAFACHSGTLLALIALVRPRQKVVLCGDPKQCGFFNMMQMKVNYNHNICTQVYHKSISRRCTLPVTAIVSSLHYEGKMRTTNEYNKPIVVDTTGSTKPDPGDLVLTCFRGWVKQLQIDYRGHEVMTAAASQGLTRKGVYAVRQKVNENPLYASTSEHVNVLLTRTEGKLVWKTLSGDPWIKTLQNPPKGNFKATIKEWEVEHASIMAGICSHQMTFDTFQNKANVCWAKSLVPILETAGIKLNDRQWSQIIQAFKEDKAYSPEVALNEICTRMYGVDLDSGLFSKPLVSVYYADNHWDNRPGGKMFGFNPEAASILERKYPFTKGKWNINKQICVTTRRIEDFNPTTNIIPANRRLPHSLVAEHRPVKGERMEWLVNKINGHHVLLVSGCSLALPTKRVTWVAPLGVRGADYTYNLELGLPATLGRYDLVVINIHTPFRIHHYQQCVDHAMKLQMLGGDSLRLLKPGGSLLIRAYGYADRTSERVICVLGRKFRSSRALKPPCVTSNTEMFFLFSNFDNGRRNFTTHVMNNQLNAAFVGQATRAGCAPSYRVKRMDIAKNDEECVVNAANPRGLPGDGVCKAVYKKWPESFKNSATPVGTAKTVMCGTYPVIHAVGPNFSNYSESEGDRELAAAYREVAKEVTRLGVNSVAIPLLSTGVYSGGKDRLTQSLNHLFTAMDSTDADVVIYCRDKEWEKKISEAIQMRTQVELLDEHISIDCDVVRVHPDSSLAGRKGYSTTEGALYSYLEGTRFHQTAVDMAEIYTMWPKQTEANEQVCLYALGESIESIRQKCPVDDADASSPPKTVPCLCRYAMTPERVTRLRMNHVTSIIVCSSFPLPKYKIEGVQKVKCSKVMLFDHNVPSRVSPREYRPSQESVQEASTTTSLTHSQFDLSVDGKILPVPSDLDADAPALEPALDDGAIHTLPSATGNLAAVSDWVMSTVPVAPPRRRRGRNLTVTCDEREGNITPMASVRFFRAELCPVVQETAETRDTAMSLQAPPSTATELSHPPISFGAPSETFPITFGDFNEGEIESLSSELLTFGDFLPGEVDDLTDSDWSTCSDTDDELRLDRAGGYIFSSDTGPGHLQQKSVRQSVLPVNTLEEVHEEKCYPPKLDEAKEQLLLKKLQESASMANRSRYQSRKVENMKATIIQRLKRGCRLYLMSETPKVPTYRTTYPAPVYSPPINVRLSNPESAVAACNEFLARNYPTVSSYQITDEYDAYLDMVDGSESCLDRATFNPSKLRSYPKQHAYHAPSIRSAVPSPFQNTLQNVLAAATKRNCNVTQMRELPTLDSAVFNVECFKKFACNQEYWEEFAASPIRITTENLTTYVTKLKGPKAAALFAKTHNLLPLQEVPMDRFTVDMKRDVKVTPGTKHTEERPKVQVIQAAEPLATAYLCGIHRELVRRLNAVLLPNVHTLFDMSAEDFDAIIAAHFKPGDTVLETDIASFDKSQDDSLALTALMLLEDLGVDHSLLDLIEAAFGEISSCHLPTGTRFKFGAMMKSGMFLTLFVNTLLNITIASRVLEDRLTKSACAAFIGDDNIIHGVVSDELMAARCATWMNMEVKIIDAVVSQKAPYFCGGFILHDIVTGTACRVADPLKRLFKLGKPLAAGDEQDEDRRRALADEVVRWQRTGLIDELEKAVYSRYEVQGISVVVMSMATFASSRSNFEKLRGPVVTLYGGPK
row,SMILES,Potency
1,CCc1ccccc1NC(=O)c1cnn(-c2ccc(F)cc2)c1C1CCNCC1,inactive
2,O=C(O)c1cccc(-n2[nH]c(-c3ccccc3)cc2=O)c1,inactive
3,Cc1c(S(=O)(=O)O)oc2c1C(=O)C(=O)c1c-2ccc2c1CCCC2(C)C,inactive
4,CCOc1ccc(NC(=O)c2c(NC(=O)Cc3ccccc3)sc3c2CCCCC3)cc1,16.3 µM (active)
5,CC1=C(/C=C/C(C)=C/C=C/C(C)=C/C=C/C=C(C)/C=C/C=C(C)/C=C/C2=C(C)CCCC2(C)C)C(C)(C)CCC1,inactive
6,N#CSc1cc(SC#N)c(N)nc1N,0.206 µM (active)
7,CCC(C)C(=O)OC1C(C)C2(O)C(C=C(CO)CC3(O)C(=O)C(C)=CC32)C2C(C)(C)C12OC(=O)C(C)C (stereo not given),inactive
8,C[C@@H]1C[C@@H](O)[C@@]23CO[C@]2(CO)C[C@@H](O)CC3[C@@]12CC(c1ccoc1)OC2=O (stereo not given in full),inactive
9,CO[C@]1(NC(=O)CSC(F)F)C(=O)N2C(C(=O)O)=C(CSc3nnnn3CCO)CO[C@H]21,inactive
10,CC(=O)N[C@@H](C(=O)O[C@H]1CCC(C)(C)[C@@H]2CCC3=C(COC3=O)[C@@]12C)C(C)C,inactive
11,Cn1nnnc1Sc1ncnc2n[nH]c(-c3cccc(S(C)(=O)=O)c3)c12,4.47 µM (active)
12,C[C@@H]1[C@H](O)[C@@H]2OC(=O)C3=C2[C@H](CCC3)[C@@]12C[C@@H](c1ccoc1)OC2=O,inactive
13,CCOc1ccc(NC(=O)c2c(NC(=O)Cc3ccccc3)sc3c2CCC(C)C3)cc1 (stereo not given),13 µM (active)
14,CCOc1ccc(N(Cc2ccccc2)C(=O)c2nc(S(C)(=O)=O)ncc2Cl)cc1,4.61 µM (active)
15,Oc1ccc(OC2CCCCO2)cc1 (stereo not given),inactive
